Laboratory results from PubChem BioAssay AID624331 (National Center for Advancing Translational Sciences (NCATS), 2012).
Records with an inconclusive call do not appear. Where a call stands in place of a potency, no number is given. Calls of active or inactive are those of the source. The call rests on the fitted dose curve; in most records, active means well fitted activation curve with a large enough effect; inconclusive means small, poorly fitted or top-dose-only effect; inactive means no such curve, though single readings can be large or run the other way.

experiment: qHTS assay for re-activators of p53 using a Luc reporter: Hit Validation with no p53 Expressed; conditions: p53-null cells, luciferase reporter counter-screen; series mostly up to 46.1 µM
Text: The p53 tumor suppressor plays a key role in suppression of tumorigenesis and in human carcinogenesis. It is frequently found inactivated in human cancers, mainly by point mutation. These point mutations are found in a wide variety of human cancers and a majority of them affect the DNA binding domain of the protein. The point mutations either alter native p53 conformation or abolish DNA contact. Additionally, cancer cells with p53 mutations are more resistant to chemo-radiation therapies.
This counter screen was run against the hits identified from the primary screen. It uses a cell line that was not transfected with p53. Compounds that show activity in this counter screen show unspecific activation of the assay system and are excluded from further consideration.
NIH Chemical Genomics Center [NCGC]
NIH Molecular Libraries Probe Production Centers Network [MLPCN]
Assay Provider (PI): Yi Sung, University of Michigan at Ann Arbor
5ul of 1000 cells per well are dispensed in all wells except column 4, into white solid-bottom TC-treated Kalypsys plates. The cells are kept in Opti-MEM and supplemented with 10% FBS and dispensed using a Multidrop (Thermo). Then using the Kalypsys pin-tool, 23nl of compounds are pinned. The compounds are starting concentration at 10mM, with 1:5 dilution, 4 points, and the control compound nocodazole is pinned in column 1 at 25mM, 1:3 dilution, in duplicate, 25mM nocodazole is pinned in column 2. Please note, all concentrations are working concentrations. 5ul of 1pM purified luciferase enzyme is dispensed using the Kalypsys dispenser in column 4. Plates are incubated for 24 hrs at 37 deg C, 5% CO2, and 95% humidity. Then 4ul of the detection reagent Amplite (ABD Bioquest) is added using the Kalypsys dispenser. Plates are incubated for 10 min at ambient room temperature and are then read on the ViewLux (Perkin Elmer) using a clear filter for a luminescent read-out.
Potency means the concentration at half of the fitted maximal effect.

SMILES	Potency
O=C(/C=C/c1cccs1)Nc1ccc(Br)cn1	inactive
Cc1ccc(NC(=O)/C(Cl)=C/c2ccccc2)cc1C	inactive
CC(C)C(=O)Nc1ccc(-c2nc3cccnc3o2)cc1	inactive
COc1ccccc1N=Nc1[nH]c2ccc(C)cc2c1O	inactive
CCc1nnc(NC(=O)/C=C/c2ccco2)s1	inactive
C/C(=N\NC(=O)c1cccc(Br)c1)c1ccccn1	inactive
CC(=O)c1ccc(N2Cc3ccccc3C2=NC(=O)c2cccs2)cc1	10.3 µM (active)
CCCCn1c(SCC(=O)N2CCCC2=O)nc2cc(S(N)(=O)=O)ccc21	inactive
O=C(Nc1ccc(Cl)cc1Cl)c1ccc2c(c1)OCCO2	inactive
CCCCNC(=S)N(Cc1c(C)noc1C)c1ccccc1	inactive
COc1ccc(CCC(=O)NC(C)C2CCCO2)cc1 (stereo not given)	inactive
C=CCOc1c(OC)cc(/C=N/Nc2cccc(C(=O)O)c2)c(Br)c1Br	inactive
COc1ccc(NC(=O)CN(C)CC(=O)Nc2ccccc2SC)cc1	inactive
O=C(Nc1nc2c(s1)CCCC2)C1COc2ccccc2O1 (stereo not given)	inactive
O=C(N/N=C\c1cc(Cl)ccc1O)c1ccc(S(=O)(=O)N2CCCCC2)cc1	inactive
COCC(C)NC(=O)C1CC(=O)N(c2ccc(C)cc2)C1 (stereo not given)	inactive
CC(=O)N1CCC(C(=O)Nc2ccc(S(=O)(=O)NCCc3ccccc3)cc2)CC1	inactive
Cc1cc(C)nc(SCC(=O)OCC(=O)Nc2nc3ccccc3s2)n1	inactive
O=C(Nc1cccc(O)c1)C(=O)Nc1ccccn1	inactive
CN1CCN(C(=O)c2cc3ccccc3cc2O)CC1	inactive

SMILES	Potency
O=C(Cc1ccccc1)NCc1ccc(F)cc1	inactive
O=C(C1CCCN1S(=O)(=O)c1ccc(Cl)cc1)N1CCOCC1 (stereo not given)	inactive
Cc1ccc(-c2nnc(SCc3ccccc3F)o2)cc1	inactive
CCOC(=O)c1[nH]nc(C(=O)c2ccc(Br)cc2)c1O	inactive
CN(c1ccc(C(=O)COC(=O)C2CC2)cc1)S(C)(=O)=O	inactive
O=C(Nc1ccc(Cl)cc1)Nc1nnc(SCc2ccccc2)s1	inactive
C/C(=N\NC(=O)c1cccs1)C(C)(C)C	inactive
COC(=O)C1=C(C(=O)c2ccccc2)C(c2ccc(OC)c(OC)c2)Nc2nnnn21 (stereo not given)	inactive
CCn1c(=N)n(CCOc2ccc(OC)cc2)c2ccccc21	inactive
Cc1nc2ccccc2nc(C)c1=NOCc1ccccc1Cl	inactive
COc1ccc2oc(-c3cccc(NC(=O)CSc4ccc(Cl)cc4)c3)nc2c1	inactive
Nc1ccc(-c2cnc(-c3ccc(N)cc3)nc2)cc1	inactive
O=C(CN1C(=O)NC2(CCCc3ccccc32)C1=O)c1ccc(F)cc1 (stereo not given)	inactive
CN(C)c1ccc(/C=N/N=C/c2ccccc2O)cc1	inactive
CN(C)CCCn1c(SCC(=O)Nc2nccs2)nnc1-c1ccncc1	inactive
CSCCC(NC(=O)c1ccc(Cl)cc1Cl)C(=O)N1CC(C)OC(C)C1 (stereo not given)	inactive
Cc1ccc2oc(C(=O)Nc3cc(C)on3)c(C)c2c1	9.2 µM (active)
CC(C)c1ccc(NC(=S)NN2CCOCC2)cc1	inactive
Cc1ccc(NC(=O)c2ccc(OC(=O)COc3ccc(Cl)c(C)c3)cc2)cc1	inactive
O=C(Nc1ccc(COc2ccccc2)cc1)c1cccc([N+](=O)[O-])c1	inactive
